According to PubChem BioAssay (NCI):
This is part of a sample that, as a whole, favours compounds with a hit. Of some 83,000 tested, about 20% had one in any assay.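 Plates (96-well) were seeded with cells, treated with compound at one concentration, and incubated for 48 hours before percent growth was determined.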 A number with no mark means an inactive call. The source made the active and inactive calls. How the source made its calls: active means growth percent below 10; inactive means the rest.

Key:
Assay in all cases: NCI-60 one-dose screen, 48 h (100 = growth as untreated, 0 = no growth, -100 = all killed)
Conditions in all cases: 10 µM unless noted
NCI-H23 lung = tested on: NCI-H23 lung
NCI-H322M lung = tested on: NCI-H322M lung
HOP-62 NSCLC = tested on: HOP-62 NSCLC
NCI-H460 lung = tested on: NCI-H460 lung
NCI-H522 lung = tested on: NCI-H522 lung
A549/ATCC NSCLC = tested on: A549/ATCC NSCLC
786-0 renal = tested on: 786-0 renal
COLO 205 colon = tested on: COLO 205 colon
DU-145 prostate = tested on: DU-145 prostate
K-562 leukemia = tested on: K-562 leukemia
MALME-3M melanoma = tested on: MALME-3M melanoma
MDA-MB-231 breast = tested on: MDA-MB-231 breast
RXF 393 renal = tested on: RXF 393 renal
SF-268 CNS = tested on: SF-268 CNS
SF-539 CNS = tested on: SF-539 CNS
UACC-257 melanoma = tested on: UACC-257 melanoma
M14 melanoma = tested on: M14 melanoma
HCT-15 colon = tested on: HCT-15 colon
SF-295 CNS = tested on: SF-295 CNS

Compound	growth (NCI-H23 lung)	growth (NCI-H322M lung)	growth (HOP-62 NSCLC)	growth (NCI-H460 lung)	growth (NCI-H522 lung)	growth (A549/ATCC NSCLC)	growth (786-0 renal)	growth (COLO 205 colon)	growth (DU-145 prostate)	growth (K-562 leukemia)	growth (MALME-3M melanoma)	growth (MDA-MB-231 breast)	growth (RXF 393 renal)	growth (SF-268 CNS)	growth (SF-539 CNS)	growth (UACC-257 melanoma)	growth (M14 melanoma)	growth (HCT-15 colon)	growth (SF-295 CNS)
CCOC(Cc1c(N)[nH]c(=S)[nH]c1=O)OCC	104%	98.9%	102%	114%	93%	104%	109%	105%	115%	98.5%	99.5%	111%	108%	111%	99.4%	103%	105%	106%	–
CN(C)c1ccc(/C=C(\C#N)c2nc3ccccc3c(=O)[nH]2)cc1	70.2%	89.7%	–	87.3%	84.2%	99.5%	91.9%	111%	93%	118%	75.8%	76%	91.1%	69.4%	93.6%	–	97.3%	97.2%	92.9%
CCCCCCC(C)(O)c1ccccc1 (configuration not stated)	102%	126%	105%	110%	100%	110%	108%	114%	118%	101%	–	109%	124%	107%	110%	115%	105%	110%	125%
C/C(=N/N=C(N)N)c1ccc(Cl)cc1	95.1%	90.2%	–	102%	89%	106%	89.6%	–	106%	67.8%	143%	84%	90.5%	101%	100%	77.1%	86.9%	–	–
c1csc([C@@H]2C[C@@H]3Cc4ccc5ccccc5c4N2O3)c1	95.5%	91.2%	112%	109%	87%	90.8%	98.2%	120%	113%	93.2%	86.4%	89.1%	104%	108%	90.5%	98.7%	99.7%	93.7%	109%
COc1ccc(-c2nc3sccn3c2-c2ccnc(S(C)(=O)=O)n2)cc1	100%	55.4%	78.7%	88.9%	26.7%	105%	99.1%	84.2%	56.7%	–	75.1%	84.3%	97.5%	95%	109%	111%	102%	84.3%	74.9%
CC(=O)Oc1ccc(C2OC(c3ccc4ccccc4c3OC(C)=O)=NN2C(C)=O)c(OC(C)=O)c1 (configuration not stated)	28.8%	24.4%	14.7%	6.03% (active)	4.49% (active)	6.76% (active)	5.71% (active)	15.9%	22.7%	4.1% (active)	8.98% (active)	39.9%	1.4% (active)	13.7%	13.9%	-28.2% (active)	3.34% (active)	34.1%	–
O=C1OCCCCCCCCCC#Cc2ccccc21	97%	126%	–	133%	71.2%	103%	103%	100%	116%	94.2%	146%	110%	–	182%	105%	124%	109%	109%	151%
O=C(c1ccccc1)c1ccco1	99.2%	105%	105%	105%	89.3%	97%	101%	109%	113%	102%	108%	93.6%	131%	98.5%	92.5%	89.3%	98.7%	104%	–
O=[N+]([O-])c1cnc(Sc2ccncn2)c([N+](=O)[O-])c1	103%	108%	99.3%	100%	-83.1% (active)	97.6%	106%	-11.8% (active)	109%	-46.9% (active)	-53% (active)	91.1%	94.3%	101%	97.7%	-9.5% (active)	97.2%	0.0905% (active)	–
c1cnc2ccc3ncccc3c2c1	118%	117%	82.6%	105%	84.6%	90.2%	103%	109%	117%	106%	146%	114%	–	107%	104%	83.5%	99.8%	108%	113%
CCC(C)CC(C)C(=O)c1c(O)ccn(OC)c1=O (configuration not stated)	84.7%	69.2%	54.8%	77.8%	90.9%	90.8%	101%	109%	66.8%	69.3%	80.7%	61.7%	72.5%	54.2%	63.2%	97.7%	71.1%	29.9%	87.1%
CCOC(=O)/C=C(/C)Sc1cc(O)c2ccccc2c1O	-71.4% (active)	-19.9% (active)	157%	-64% (active)	12.7%	-34.1% (active)	159%	46.6%	-100% (active)	17.6%	-90% (active)	14.7%	46.1%	32.8%	5.78% (active)	5.04% (active)	-94.6% (active)	-12.6% (active)	30.2%
CC(CCC(=O)O)(NC(=O)c1ccc([N+](=O)[O-])cc1)C(=O)O (configuration not stated)	98.4%	107%	–	107%	106%	107%	105%	107%	104%	99%	106%	113%	115%	104%	105%	99.4%	102%	113%	106%
CC[C@H](C)C(=O)O[C@H]1C[C@@H](C)C=C2C=C[C@H](C)[C@H](CC[C@@H]3C[C@@H](O)CC(=O)O3)[C@H]21	67.8%	54.2%	104%	102%	27.3%	102%	90.5%	99.7%	106%	104%	89.7%	-35.3% (active)	97.7%	42.7%	95.9%	83.5%	59.2%	55.1%	28.8%
NC(N)=NC(N)=NCCCc1ccccc1	50.2% [100 µM]	84.6% [100 µM]	65.1% [100 µM]	81.6% [100 µM]	47.2% [100 µM]	62.3% [100 µM]	56.2% [100 µM]	–	–	–	63.9% [100 µM]	69% [100 µM]	72.4% [100 µM]	59.5% [100 µM]	66.5% [100 µM]	62.8% [100 µM]	76.6% [100 µM]	80.3% [100 µM]	49.4% [100 µM]
CCOc1cc(C(C)(C)C)ccc1C1=N[C@H](c2ccc(Cl)cc2)[C@H](c2ccc(Cl)cc2)N1C(=O)N1CCN(CC#Cc2cccc3c2CN([C@@H]2CCC(=O)NC2=O)C3=O)CC1	77%	9.35% (active)	40.7%	24.2%	39.3%	24.8%	43.8%	8.66% (active)	57.1%	24.5%	-32.9% (active)	-15.5% (active)	–	39.9%	70.3%	42.6%	–	2.53% (active)	35.1%
